According to PubChem BioAssay (NCI):
The panel holds about 83,000 compounds, 20% with a hit somewhere; the sample as a whole holds those more often.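 Assay: single dose, 48 h. Readout: percent growth (0 = no net growth; negative = cell death). Active: <10.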 Unmarked numbers belong to inactive results. Activity calls are given as the source filed them.

Tested on: ACHN renal
Assay: NCI-60 one-dose screen, 48 h (100 = growth as untreated, 0 = no growth, -100 = all killed)
Conditions: 10 µM unless noted
Experimental: Growth inhibition of the ACHN human tumor cell line is measured as a screen for anti-cancer activity. Cells are grown in 96 well plates and exposed to the test compound for 48 hours. Compounds are tested at a single concentration, which is 10^-5 M for most compounds. The reported endpoint is percent growth (GI% or GIPRCNT), where numbers from 0 - 100% represent growth inhibition, and numbers from -100% - 0 represent cell death. For example, a value of 40 represents 60% growth inhibition. A value of 0 means no net growth occurred over the course of the experiment. A value of -40 indicates 40% of cells at the beginning of the experiment died by the end of the experiment. A value of -100 means all cells are dead at the end of the experiment.
NCI-60 Human Tumor Cell Lines Screen was performed using the standard one-dose NCI protocol, which is described in more detail at https://dtp.cancer.gov/discovery_development/nci-60/default.htm.
Compounds with GIPRCNT values below 10 were considered active. Activity score was based on GIPRCNT using the following formula: […]
Score is 0 for GIPRCNT values of 100 or above, 50 for GIPRCNT values of 0, and 100 for GIPRCNT values of -100.

Structure (SMILES) | growth
COS(=O)(=O)CCN(CCOS(C)(=O)=O)S(C)(=O)=O | 92.9%
CCOC(=O)Nc1ccc2nc(-c3cscn3)[nH]c2c1 | 73.9%
COc1ccc2c(c1)N(CCO)C1=C(C(=O)OC1)C2c1cccc(Br)c1 (stereo not given) | 28.4%
CCOC(=O)c1ccc(N(CCC(=O)O)C(C)=O)cc1 | 112%
Cn1c(=O)c2c3c(oc2c2ccccc21)C(=O)c1ccccc1C3=O | 75.5%
Cc1c(C)c(C)c([N+](=O)[O-])c([N+](=O)[O-])c1C | 98.9%
COc1ccc(-c2oc(=O)ccc2-c2cc(OC)c(OC)c(OC)c2)cc1F | 87.1%
Cc1cc(Cl)c2ccc(N(C)C)cc2n1 | 97.6%
O=C1/C(=C\c2cccn2C(=O)c2ccccc2)c2ccccc2N1c1c(Cl)cccc1Cl | 79%
Cc1ccc2oc(=O)cc(-c3nc4ccc([N+](=O)[O-])cc4[nH]3)c2c1 | 63%
Cc1cc(C)c2c(n1)sc1c(Nc3ccc(Cl)cc3Cl)ncnc12 | 11.7%
COc1cc2cc(C(=O)Nc3ccccc3)c(N)nc2cc1OC | -0.0696% (active)
Cc1cc(N=Nc2ccc(-c3ccc(N=Nc4ccc(O)c(C(=O)O)c4)cc3)cc2)c(N)c(N=Nc2ccc(C(=O)O)cc2)c1N | 80.3%
NC(N)=N/N=C\c1ccc(OCc2ccccc2)cc1 | 75.7%
COc1ccc(-c2[nH]nc(N)c2-c2cc(OC)c(OC)c(OC)c2)cc1 | 25.5%
COc1ccc(-c2nsc3c2NC(=O)CC3c2cccc(F)c2)cc1 (stereo not given) | 66.2%
CNC(=O)c1ccccc1Sc1ccc2c(/C=C/c3ccccn3)n[nH]c2c1 | 31.2%
O=C1/C(=C\c2cccn2Cc2ccc(F)cc2)c2ccccc2N1c1c(Cl)cccc1Cl | 62.9%
Cc1cc(NC(=O)c2ccc(N)cc2)ccc1N=Nc1ccc2cc(S(=O)(=O)O)cc(S(=O)(=O)O)c2c1 | 95.2%
COc1ccc(Nc2ncnc3c2sc2nc(C)cc(C)c23)cc1 | 97.2%

Structure (SMILES) | growth
CCCCCc1c(C)[nH]c(/C=C2\N=C(c3ccc[nH]3)C=C2CC)c1C | -94.7% (active)
C=CCn1c(C)nc2cc(Nc3nc(N4CCOCC4)nc4nc[nH]c34)ccc21 | 93.7%
O=C(CCc1nc2sc3c(c2c(=O)[nH]1)CCC3)NCc1cn(-c2ccccc2)nc1-c1ccccc1 | 81.1%
CN(C)CCOc1nc2c3ccncc3cc(-c3cccc(Cl)c3)c2c2cnccc12 | 14.5%
CCN(CC)Cc1cc(Nc2ccnc3cc(Cl)ccc23)cc(-c2ccc(Cl)cc2)c1O | 57.1%
Clc1ccc(-c2nc(Br)cn3ccnc23)cc1 | 83.4%
COc1ccc(/C=c2\c(=O)n(-c3ccccc3)c3nn4c(n23)=NNC42CCCCC2)cc1 | 90.5%
Fc1[nH]nc2ccc([C@@H]3Nc4ccc5[nH]ncc5c4[C@H]4C5CCC(C5)[C@@H]34)cc12 (stereo not given in full) | 43.7%
Clc1ccc(Nc2ncnc3c2sc2ncccc23)cc1 | 14.7%
COc1ccc(-c2nc(-c3cc(OC)cc(OC)c3)[nH]c2-c2ccc(OC)cc2)cc1 | 41.3%
CCCC(CCC)NCC(O)c1cc(-c2ccc(C(F)(F)F)cc2)nc(C(F)(F)F)c1 (stereo not given) | -60.1% (active)
COc1ccc(C2=NN(C=O)C(c3ccc(OS(=O)(=O)c4ccc(C)cc4)c(OC)c3)C2)cc1 (stereo not given) | 69.1%
FC(F)(F)c1ccc(/C=N/Nc2nnc3n2N=C(c2ccc(Cl)cc2)CS3)cc1 | 28.4%
CC(=O)c1ccc(-n2c(-c3cc(-c4ccsc4)n[nH]3)n[nH]c2=S)cc1 | 88.4%
Oc1ccc(-c2cnc(-c3ccccc3)[nH]2)c(O)c1 | 109%
C#CC[C@@H]1C[C@]2(C)[C@H]3CC=C4[C@H]5[C@@H](C)[C@H](C)CC[C@]5(C(=O)NCCCCCCCCN)CC[C@@]4(C)[C@]3(C)CC[C@H]2C(C)(C)[C@H]1OC(C)=O | 85.8%
CC(=O)N1N=C(c2ccc(C)cc2)CC1c1cn(-c2ccccc2)nc1-c1cccc(Nc2ccnc3cc(Cl)ccc23)c1 (stereo not given) | 81.2%
NC(N)=N/N=C/c1ccccc1 | 106%
OC(c1cc2c(Cl)cc(Cl)cc2c2cc(C(F)(F)F)ccc12)C1CCCCN1 (stereo not given) | -78.6% (active)
CCOC(=O)c1ccc(NCCC(=O)O)cc1 | 103%
